Measurements as given in PubChem BioAssay AID1672 (Johns Hopkins Ion Channel Center, 2009).
In all, about 310,000 compounds went through this assay and about 2,600 (0.84%) were called active. The sample holds actives, similar compounds and a random draw of the others, so the mix is not that of the screen. Values without a mark were called inactive.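 How the source made its calls: active means fluorescence ratio B-score at or below minus 3 SD of library scores, with starting-brightness B-score within 2 SD (cut at about -4.2 in these data); inactive means the rest.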

What follows are compounds tested against Inward rectifier potassium channel 2 (Mus musculus) (UniProt P35561) (assay: blocks the mouse Kir2.1 inward-rectifier potassium channel (AID 1672;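 further: channel flux triggered by added potassium and thallium sulfate stimulus; B-score of peak minus minimum fluorescence over baseline after thallium stimulus; more negative B-score means stronger Kir2.1 block with less thallium influx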)). Conditions: HEK293-Kir2.1, FluxOR thallium flux fluorescence; at 10 µM; hits give low values.
Sequence of Inward rectifier potassium channel 2 (Mus musculus) (P35561 whole entry, looked up): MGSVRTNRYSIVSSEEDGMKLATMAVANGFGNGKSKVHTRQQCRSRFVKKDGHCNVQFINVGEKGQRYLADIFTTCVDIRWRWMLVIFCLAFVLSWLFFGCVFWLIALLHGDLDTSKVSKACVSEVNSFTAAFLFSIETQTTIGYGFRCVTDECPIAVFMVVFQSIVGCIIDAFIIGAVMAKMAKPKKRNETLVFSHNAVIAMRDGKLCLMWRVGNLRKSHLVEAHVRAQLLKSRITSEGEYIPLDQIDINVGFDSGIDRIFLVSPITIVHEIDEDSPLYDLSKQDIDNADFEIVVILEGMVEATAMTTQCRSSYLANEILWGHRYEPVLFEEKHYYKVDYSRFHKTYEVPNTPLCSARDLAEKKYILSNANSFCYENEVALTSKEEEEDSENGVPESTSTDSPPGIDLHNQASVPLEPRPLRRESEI

Structure (SMILES)	B-score
COc1ccccc1C1=NCc2nnc(CSC)n2-c2ccc(Cl)cc21	0.29
CCCCn1c(=O)c(C(=O)Nc2ccccc2Cl)c(O)c2ccccc21	-1.32
COc1ccc(C(=O)CC2C(=O)N(C)C(=O)N(C)C2=O)cc1	0.17
O=C1N=c2ccccc2=C/C1=C\c1c(O)[nH]c(=S)[nH]c1=O	0.39
CCOc1cccc(=NC2CCCCC2)c2c(C)[nH]c(C)c12	-6.51 (active)
Cc1cc2ccccn2c1C(C[N+](=O)[O-])c1c(F)cccc1Cl (stereo not given)	-0.86
COc1ccc2c(c1O)-c1cccc3c1[C@@H](C2)N(C)CC3	-0.89
COc1ccc(CNCCc2ccc3c(c2)OCO3)c(OC)c1OC	0.87
COC(=O)C1=C(c2cc3ccccc3s2)C[C@@H]2CC[C@H]1N2C(=O)NCCO	-0.7
Cc1nn(-c2ccccc2)c(C)c1NC(=O)COC(=O)Cc1ccccc1	-0.02
COc1ccc(C2NCc3ccc4c(c3-n3cccc32)OCO4)cc1OC (stereo not given)	-0.31
c1ccc(C2NCc3ccccc3-n3cccc32)cc1 (stereo not given)	-6.08 (active)
Oc1cc2c(cc1CN1CCN(c3ccccc3)CC1)OCO2	-0.91
Fc1ccc(N2CCN(Cc3ccc4c(c3)OCO4)CC2)cc1	-6.26 (active)
CCCCCn1c(=O)c(C(=O)NCc2ccccc2)c(O)c2ccccc21	1.46
C=CC12CN(C)[C@@H]3C4CO[C@H](C[C@H]41)[C@]1(C(=O)Nc4ccccc41)[C@@H]32 (stereo not given in full)	-0.31
O=C(Cc1ccccc1)N1CCN(C2CCCCCC2)CC1	-1.16
Cc1ccc(C2CN(C)CC2C(=O)c2ccc(F)cc2)cc1 (stereo not given)	-2.69
O=C(C1CC(=O)N(C2CCCC2)C1)N1CCC2(CC1)OCCO2 (stereo not given)	0.05
NCCc1c[nH]c2ccc(O)cc12	-0.71
COc1cccc(N2C(=O)NC(=O)/C(=C\c3cn(C)c4ccccc34)C2=O)c1	0.09
Cc1nc2ccccn2c1P(=S)(N1CCCCC1)N1CCCCC1	-5.35 (active)
COC(=O)C1=C(c2cc3ccccc3s2)C[C@@H]2CC[C@H]1N2C(=O)NC(C)C	-1.96
COC(=O)N(c1ccc(OC)cc1)P1(=S)OCCC(C)O1 (stereo not given)	-0.02
COC(=O)C1=C(c2ccccc2)C[C@@H]2CC[C@H]1N2C(=O)NCc1ccco1	-0.88

Structure (SMILES)	B-score
CC[C@H]1CC2CN3CCc4c([nH]c5ccccc45)C(C(=O)OC)(C2)C13 (stereo not given in full)	-2.28
CN(C)CCN(CC1CCCN(Cc2ccccc2F)C1)C(=O)Cc1ccc(F)c(F)c1 (stereo not given)	-0.57
CCN1C(=O)C(=Cc2c(C)n(CC(=O)NCC3CCCO3)c3ccccc23)C(=O)N(CC)C1=S (stereo not given)	1.19
CNCC(O)c1cc(F)c(OCc2ccccc2)c(OCc2ccccc2)c1F (stereo not given)	-10.4 (active)
COC(=O)C1=C(c2cc3ccccc3s2)C[C@@H]2CC[C@H]1N2C(=O)NCc1cccc2ccccc12	2.94
CC(c1ccccc1)(c1ccccc1)c1ccncc1	-4.28 (active)
COC(=O)C1=C(c2ccccc2)C[C@@H]2CC[C@H]1N2C(=O)N1CCCCC1	-0.79
CN(c1ccccc1)c1ccc([N+](=O)[O-])c2nonc12	-1.89
COc1ccc(Br)cc1CNCCc1cccc(Cl)c1	-10.4 (active)
CCOC(=O)C1(CCc2ccccc2)CCN(Cc2ccco2)CC1	-2.11
COc1ccc2c(c1)[C@]13CCCCC1C(C2)N(C)CC3 (stereo not given in full)	-0.18
CCC(C)n1c(O)c(/C=N/Nc2nc3c(c(=O)n(C)c(=O)n3C)n2C)c(=O)[nH]c1=S (stereo not given)	1.97
c1ccc(CCN2CCC3(CC2)OCCO3)cc1	1.88
C/C(=N/O)c1ccc2ccc3ccccc3c2c1	-0.33
Cc1ccc(S(=O)(=O)N(C)c2ccc(C(=O)NCC3(N(C)C)CCCCC3)cc2)cc1	0.21
CCN1CCN(c2nc3c(c(=O)[nH]2)CCC3)CC1	1.68
COc1ccc(CNCCc2c[nH]c3ccccc23)cc1OC	0.17
COc1ccc(N2C(=O)/C(=C/c3ccco3)C(=O)NC2=S)cc1	-1
Clc1ccc2nc3c(c(-c4ccccc4)c2c1)CNCC3	-7.18 (active)
COC(=O)C1=C(c2cc3ccccc3o2)C[C@@H]2CC[C@H]1N2C(=O)NC1CCCCC1	-0.65
CCN(CC)C(=O)c1ccc(NC(=O)c2sccc2-c2ccccc2)cc1	0.02
O=C(Cc1ccccc1[N+](=O)[O-])N1CCN(Cc2ccc3c(c2)OCO3)CC1	0.65
CCOc1ccc(-c2cc(C)[n+](CCN(CC)CC)c(-c3ccc(OCC)cc3)c2)cc1	-4.58 (active)
O=c1c2ccccc2nc(/C=C/c2ccco2)n1-c1ccccc1O	-0.02
CCCCCCCCCCCCn1ccc(=N)cc1	-13 (active)
